High-throughput results from PubChem.
An excerpt weighted towards active compounds, which were near 0.72% of everything screened.
RXFP1 ag: qHTS Assay for Agonists of the Relaxin Receptor RXFP1 | Relaxin receptor 1 (Homo sapiens), Q9HBX9 | HEK293T-RXFP1 cAMP TR-FRET, 30 min; response scale: percent of porcine relaxin response, buffer zero | Potency, µM (highest dose often 57.5 µM), for the others: at the top dose activation, most hits filed as activators | 0.3% of 370,000 active | AID 2676, 2010; further: potency means the concentration at half of the fitted maximal effect; on the % scale 0 is the no-effect control and ±100 the full control effect; nearly all actives have a fitted effect of over 60% in size
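cAMP rise read by TR-FRET after 30 min, 37C compound exposure (up to 58 uM) in RXFP1-transfected HEK293 cells with Ro 20174 present. EC50 from Hill-equation fits, with 29 nM porcine relaxin as 100% and buffer as basal.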
S-ASM inh: Inhibitors of Secretory Acid Sphingomyelinase (S-ASM): qHTS; AID 504937, 2011; placental ASM, HMU-PC fluorogenic substrate, 60 min; 0.006% of 340,000 active; Sphingomyelin phosphodiesterase (Homo sapiens), P17405; Potency, µM (top dose mostly 57.5 µM), for the others: at the top dose activity change, negative = inhibition, actives largely listed as inhibitors; further: potency means the concentration at half of the fitted maximal effect
Target sequence (P17405 47-631 limits assumed): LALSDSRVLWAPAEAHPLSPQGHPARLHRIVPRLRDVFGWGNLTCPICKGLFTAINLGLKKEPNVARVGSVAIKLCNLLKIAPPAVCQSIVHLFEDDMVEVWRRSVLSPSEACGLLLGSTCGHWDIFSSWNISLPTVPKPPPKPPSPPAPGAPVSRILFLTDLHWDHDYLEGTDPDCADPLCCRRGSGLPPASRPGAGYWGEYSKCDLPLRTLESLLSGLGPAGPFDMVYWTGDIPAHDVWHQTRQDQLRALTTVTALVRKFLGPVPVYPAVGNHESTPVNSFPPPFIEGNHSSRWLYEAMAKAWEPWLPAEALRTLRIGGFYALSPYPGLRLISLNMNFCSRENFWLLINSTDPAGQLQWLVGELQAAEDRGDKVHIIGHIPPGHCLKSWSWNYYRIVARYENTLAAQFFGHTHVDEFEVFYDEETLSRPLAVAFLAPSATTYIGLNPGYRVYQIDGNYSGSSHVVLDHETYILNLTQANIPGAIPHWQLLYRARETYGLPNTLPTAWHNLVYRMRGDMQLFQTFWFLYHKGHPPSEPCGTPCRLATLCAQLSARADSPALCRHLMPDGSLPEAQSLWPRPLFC
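Fluorescence read-out (Ex 386 nm, Em 447 nm) after stopping the reaction at pH 10. Enzyme: ASM from human placenta; substrate HMU-PC0, 9 uM final; 60 min, 37 °C. Compound preincubation 10 min, ambient temperature.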
ERG Ets-DNA blk: qHTS for Small Molecule Inhibitors of the ERG Ets/DNA interaction | Transcriptional regulator ERG (Homo sapiens), P11308 | fluorescence polarization, His-ERG Ets domain / labelled DNA | Potency, µM (doses to about 76.9 µM), for inactives: top-dose FP activity, negative = inhibition, hits mostly inhibitors | 0.028% of 370,000 active | AID 624246, 2012; active means well fitted inhibition curve with a large enough effect in the polarisation, with a control signal flat; inconclusive means small, poorly fitted or top-dose-only effect, or effect the other way, or a change in a side signal; inactive means no such curve, though single readings can be large or run the other way; the % refers to the polarisation;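 further: polarization taken with two DNA probes labelled with fluorescein and Texas red; potency means the concentration at half of the fitted maximal effect; % of control where 0% means no effect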
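His-tagged ERG Ets domain (1 uM in the protein solution; 300mM KCl, 50mM Tris-HCl, 1mM EDTA, 1mM DTT, pH 7.5) received compound, then a probe mix of 5 nM fluorescein-DNA and 100nM Texas-615-DNA. Fluorescence polarization was read for both dyes.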
RXFP1 antag: qHTS Assay for Antagonists of the Relaxin Receptor RXFP1 | activity change, negative = inhibition, % at 57.5 µM | Relaxin receptor 1 (Homo sapiens), Q9HBX9 | AID 1259400, 2018 | HEK293-RXFP1, relaxin-stimulated cAMP HTRF, 30 min; stronger effect = lower value | 0.59% of 350,000 active;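 active means activity change of -60% or lower, but not beyond a set lower limit; inconclusive means change between -60% and -40%, or beyond the set limit; inactive means change above -40%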; further: on the % scale 0 is the no-effect control and ±100 the full control effect
Mito fusion act: qHTS Assay for Small Molecule Inhibitors of Mitochondrial Division or Activators of Mitochondrial Fusion; S. cerevisiae fusion-defective mutant growth rescue, CellTiterGlo 48 h; Potency, µM (series often up to 46.1 µM), inactives show at the highest dose growth rescue (activation), actives largely listed as activators; 0.23% of 320,000 active; AID 485298, 2010; further: potency means the concentration at half of the fitted maximal effect; % of control where 0% means no effect; nearly all actives have a fitted effect of over 45% in size
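Compounds are tested for their ability to restore growth of mitochondrial fusion-defective yeast strains at non-permissive 37C in YPEG medium over 48 hours. Viability is quantified by luciferase luminescence.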
miR-21 act: qHTS Assay for Modulators of miRNAs and/orActivators of miR-21 | 340,000 tested, under 10 active | HeLa miR-21 FLuc reporter, luciferase, 48 h | Potency, µM (titrated, usually from 38.3 µM), for inactives: at the highest dose activity change, positive = activation, most hits filed as activators;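 further: % of control where 0% means no effect; miR-21 action dims this reporter so a rising signal means less miR-21 action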
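Using DMEM plus 10% FBS, HeLa miR-21-FLuc cells are incubated with test compounds (final up to about 40uM) for 48 hours; firefly luciferase signal is then imaged following reagent-mediated lysis.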
The depositor's hits bear a star; ! = a repeat was not active. Unless noted, the call rests on the fitted dose curve; in most records, active means well fitted curve in the direction sought with a large enough effect; inconclusive means small, poorly fitted or top-dose-only effect, or another doubt; inactive means no such curve, though single readings can be large; an effect the other way counts as inactive or inconclusive.

Screening COc1ccc(C(=O)O/N=C(\N)c2ccc(Br)cc2)cc1 returned RXFP1 ag -5.8%, S-ASM inh -0.5%, ERG Ets-DNA blk 4.6%, RXFP1 antag -5.7, Mito fusion act 10µM* and miR-21 act -32.3%.
Screening COC(=O)[C@H](C)NC(=O)Nc1ccc(S(N)(=O)=O)cc1 returned RXFP1 ag -1.9%, S-ASM inh -0.4%, RXFP1 antag -10.5, Mito fusion act 0.5% and miR-21 act 0.3%.
Screening CCOc1cccc(CNc2ccc(O)cc2)c1OCc1ccc(Cl)cc1Cl returned RXFP1 ag 0.7%, S-ASM inh -15.3%, ERG Ets-DNA blk inconclusive, RXFP1 antag inconclusive, Mito fusion act 16.4% and miR-21 act -10.6%.
Screening N#Cc1nc(COc2ccc(-c3ccccc3)cc2)oc1NCCCN1CCOCC1 returned RXFP1 ag 1.0%, S-ASM inh -9.8%, ERG Ets-DNA blk -8.5%, RXFP1 antag -61.6*, Mito fusion act 8.2% and miR-21 act 2.4%.
`CCC(=O)Nc1sc2c(c1C(=O)Nc1ccc(Br)cc1)CCCCC2` gave RXFP1 ag 19.8%, ERG Ets-DNA blk 8.6%, RXFP1 antag -29.1 and miR-21 act -36.8%.
Screening OC(c1ccccc1)(C1CCCCC1)C(CN1CCOCC1)c1ccccc1 (stereo unspecified) returned RXFP1 ag 0.5%, S-ASM inh 0.6%, ERG Ets-DNA blk 6.9%, RXFP1 antag -18.1, Mito fusion act -10.4% and miR-21 act 16.9%.
`Cc1cc(Cl)n2nc(C)c(-c3ccc(Cl)cc3)c2n1` gave RXFP1 ag 2.0%, S-ASM inh -8.0%, ERG Ets-DNA blk 5.6%, RXFP1 antag -69.0*, Mito fusion act 5.5% and miR-21 act 24.9%.
`Cc1onc(-c2ccc(Cl)cc2Cl)c1-c1csc(N/N=C/c2ccccc2Cl)n1` gave RXFP1 ag -0.3%, S-ASM inh 17.5%, ERG Ets-DNA blk 6.9%, RXFP1 antag -69.0*, Mito fusion act -7.0% and miR-21 act 0.6%.
Screening CNC(=O)NC(=O)CSc1nc(-c2cccs2)c(C#N)c(=O)[nH]1 returned RXFP1 ag 14.1µM*, S-ASM inh 1.2%, ERG Ets-DNA blk -0.4%, RXFP1 antag 43.3, Mito fusion act -8.2% and miR-21 act -9.4%.
COc1ccc(CCN2C(=O)/C(=C\c3ccco3)SC2=S)cc1OC was read as RXFP1 ag -0.3%, S-ASM inh -5.1%, ERG Ets-DNA blk 26.3%, RXFP1 antag -77.4*, Mito fusion act -4.0% and miR-21 act 1.7%.
`Cc1ccc2c(c1)-c1cc(C)nn1C(c1cc(Br)ccc1O)N2` (stereo unspecified) gave RXFP1 ag -3.4%, ERG Ets-DNA blk -2.8%, RXFP1 antag -114.0* and miR-21 act -28.8%.
Cc1cc(C(=O)N/N=C/C=C/c2ccccc2)n[nH]1 was read as RXFP1 ag 2.9%, S-ASM inh 4.9%, ERG Ets-DNA blk 0.8%, RXFP1 antag -18.4, Mito fusion act -2.0% and miR-21 act -22.7%.
Cc1ccc(CN(C)CC(=O)Nc2ccc3c(c2)CCC3)cc1 was read as RXFP1 ag -0.2%, S-ASM inh -0.5%, ERG Ets-DNA blk -12.8%, RXFP1 antag -64.2*, Mito fusion act -7.8% and miR-21 act -9.4%.
